Experimental findings from PubChem BioAssay AID720536 (National Center for Advancing Translational Sciences (NCATS), 2013) are described below.

Hit rate of the full screen: of about 1,600 compounds, about 650 (41%) were called active. Inconclusive results (about 39%) are left out. So high a share suggests a set chosen from earlier hits. The sample as a whole holds a higher share of actives than the screen did. Values without a mark were called inactive. Calls come from the whole dose curve; as a rule, active = well fitted inhibition curve with a large enough effect; inconclusive = small, poorly fitted or top-dose-only effect; inactive = no such curve, though single readings can be large or run the other way.
Potency is the fitted concentration of half-maximal effect.

The test in a line: qHTS for Inhibitors of TGF-b: CCL64 Cells Orthogonal Assay for Cherry Picks. Note: nearly all actives have a fitted effect of over 65% in size. The settings on record: CCL64 CAGA-GFP reporter, TGF-b stimulated, GFP fluorescence, 18 h; series mostly up to 46.1 µM; activity, negative = inhibition: at the top concentration. The source says:
TGF-b is a main component in the TGF-b signaling pathway which plays diverse roles in cellular and development pathways. TGF-b is the mediated by the transcription factors Smads. Although the Smad-dependent pathway is the primary canonical TGF-b signaling node, TGF-b1 can also activate alternative signaling pathways, including those involving MAPK (ERK, JNK and p38). This interaction may mediate or enhance Smad-dependent responses, or can exert Smad-independent effects. The complexity of this signaling cascade allows the TGF-b superfamily to perform unique, overlapping or redundant functions. We believe that targeting the TGF-beta pathway at the Smad-transcription factor level may eliminate the consequences of disrupting the entire pathway and offer specificity without affecting other signaling pathways. Smad3 is the primary transducer of TGF-b's signals and Smad3 regulates many functions attributed to TGF-b signaling. We hypothesize that Smad3 inhibitors will selectively eliminate Smad3-specific TGF-beta signals without undesired off-target effects. We aim to identify Smad3-small molecule antagonists using a quantitative high throughput screening (qHTS) approach. A high-throughput assay was developed to screen the NIH Molecular Libraries Small Molecule Repository (MLSMR). This is a cell based assay, where TGF-b is tagged with GFP. This orthogonal assay was run using CCL64 cells (as opposed to HepG2); activity was desired in this assay as this indicated the hits identified from the screen are not a cell-based artifact. MH087449NIH Chemical Genomics Center [NCGC] NIH Molecular Libraries Probe Centers Network [MLPCN] MLPCN Grant: MH087449 Assay Submitter (PI): Sushil Rane, National Institute of Diabetes and Kidney Diseases
Suspensions of trypsinized CCL64 CAGA-GFP cells were dispensed into white, tissue culture-treated, solid 1536-well plates at 5uL/well (1000 cells/well final concentration) in DMEM medium supplemented with 1% FBS. Plates were incubated at 37 degrees C for 2 hours, after which 23 nL of compounds or DMSO were delivered to each well using a pin tool. One uL of recombinant TGF-beta in DMEM (1% FBS) was then dispensed (500 pg/mL final concentration), and plates were incubated at 37 degrees C for 18 hours. The plates were measured on an Acumen eX3 Explorer plate reader for GFP fluorescence (ex488/em500-530). GFP values were calculated by determining the mean GFP fluorescence of individual cells, and compiling these values for each well to determine a total well GFP signal. The %Activity was determined from the corrected fluorescence values. A titration of the known TGF-B inhibitor SB431542 was included to monitor plate performance, while unstimulated […] (-TGF-B) control wells were used to normalize %Activity of identified inhibitors; unstimulated wells corresponded to 100%Activity (full inhibition), while stimulated cell controls (+DMSO) were used to normalize 0%Activity (no inhibition). Concentration-response curves were fitted to the signals arising from the resulting fluorescence. The concentration-effect curves were then classified based on curve quality (r2), response magnitude and degree of measured activity, and compounds were subsequently categorized based on their curve class.
In general terms: In qHTS, concentration-response curves come from the screen itself.
In the case of `CCCOc1ccc(F)cc1-c1cc(C(=O)Nc2ccc(F)c(Cl)c2)[nH]n1`, the Potency was 25.9 µM (active).
As for `Cc1ccc(C)c(S(=O)(=O)N2CCN(CC(=O)Nc3ccc([N+](=O)[O-])cc3)CC2)c1`, the “activity, negative = inhibition” value is -18.2%.
In the case of `Cc1ccc(S(=O)(=O)Nc2ccc3c(c2)C(=O)N([C@H](C)CO)C[C@@H](C)[C@@H](CN(C)C(=O)Nc2cccc4ccccc24)O3)cc1`, the “activity, negative = inhibition” value is 9.21%.
For the compound `COc1c(C(C)C)oc2cc3oc(=O)ccc3cc12`, the “activity, negative = inhibition” value was 2.12%.
Consider `COC(=O)COc1cccc2c(=O)n(CC(=O)NCc3ccccc3)ccc12`, for which the “activity, negative = inhibition” value was -25.2%.
Turning to `Clc1ccc(Nc2nc(-c3cccs3)cs2)nc1`, the Potency was 29.1 µM (active).
Same read-out and setting: the figure for `CCCOc1ccccc1C1CC(=O)Nc2cc3c(cc21)OCO3` (centres undefined) is 13 µM (active); for `Clc1ccc2c(c1)C1=C(C(c3ccncc3)O2)C(c2ccc(Br)cc2)n2ncnc2N1` (centres undefined) it is 10.3 µM (active).
As for `Cc1cccc(CS(=O)(=O)c2ncc(Cl)c(C(=O)Nc3ccc(F)cc3)n2)c1`, the Potency is 4.61 µM (active).
For the compound `Cc1cc(C)cc(N(CC(=O)N2CC=C(c3ccccc3)CC2)S(=O)(=O)c2c(C)noc2C)c1`, the Potency was 10.3 µM (active).
As for `CC1CCc2c(nc3ncnn3c2Nc2ccc(OC(F)(F)F)cc2)C1` (centres undefined), the “activity, negative = inhibition” value was 22.3%.
As for `CCOC(=O)C1=C(N)N(c2ccc(C)cc2)C2=C(C(=O)CCC2)C1c1cccs1` (centres undefined), the Potency was 23.1 µM (active).
In the case of `OCC1OC(n2cnc3c(N4CCCC4)ncnc32)C(O)C1O` (centres undefined), the “activity, negative = inhibition” value is 1.41%.
For the compound `c1ccc2cc3c(NCCN4CCOCC4)ccnc3cc2c1`, the Potency is 13 µM (active).
On to `O=C(/C(=C/c1cccc(Cl)c1)c1nc2ccccc2[nH]1)c1ccccc1`, for which the Potency was 4.61 µM (active).
With `COc1cccc(CNc2nc(NCc3ccccc3OC)nc3ccsc23)c1`, the Potency was 18.4 µM (active).
Turning to `COc1cc(/C=C2\Oc3ccc(C#Cc4ccc(O)cc4)cc3C2=O)cc(OC)c1`, the Potency is 5.17 µM (active).
As for `COc1cccc2sc(N(CCCN(C)C)C(=O)CCS(=O)(=O)c3ccccc3)nc12`, the Potency is 2.91 µM (active).
`COc1ccc(-c2csc(NC3OC(=O)c4ccccc43)n2)cc1` (centres undefined): the Potency is 11.6 µM (active).
As to `Cc1ccc(CN2CC(N3CCC(Cc4ccccc4)CC3)CS2(=O)=O)cc1` (centres undefined), the “activity, negative = inhibition” value is -13.3%.
In the case of `CC(=O)c1ccc(-c2cnc3c(NC=O)cc(-c4cccc(NS(C)(=O)=O)c4)cn23)cc1`, the Potency was 5.17 µM (active).
Consider `O=C(NC1=CC(=O)c2ccccc2C1=O)c1ccccc1`, for which the Potency is 3.66 µM (active).
As for `Fc1cc(F)c2nc(Nc3nc4c(F)cccc4s3)sc2c1`, the “activity, negative = inhibition” value was -1.33%.
Turning to `Cc1ccc(-c2nc3ccc(Br)cn3c2Cc2ccccc2C(F)(F)F)cc1`, the “activity, negative = inhibition” value is 2.1%.
Regarding `Cc1cccc2sc(N(CCCN(C)C)C(=O)CCS(=O)(=O)c3ccccc3)nc12`, the Potency was 3.26 µM (active).
As to `CCCc1cc(-c2n[nH]c(=S)n2CC)c2ccccc2n1`, the “activity, negative = inhibition” value was -6.24%.
`CN(C)c1nc(N)nc(CSc2nnnn2-c2cccc3ccccc23)n1`: the “activity, negative = inhibition” value is 7.15%.
The same measure, in the same setting: in the case of `O=C(CCC(=O)N1CCN(S(=O)(=O)c2ccc(Cl)cc2)CC1)NCc1cccc(C(F)(F)F)c1` it was -42.6%.
Turning to `CN(C)CCNC(=O)c1ccc(Cl)c2cc3ccccc3nc12`, the Potency is 4.61 µM (active).
For the compound `Cn1c(=O)n(C)c2cc(S(=O)(=O)N3CCCc4ccccc43)ccc21`, the “activity, negative = inhibition” value is 1.1%.
In the case of `COc1ccc(CC(=O)Nc2ccccc2NC(=O)c2ccco2)cc1OC`, the “activity, negative = inhibition” value was -5.76%.
As to `COc1cc(NC(=O)c2ccccc2NS(=O)(=O)c2ccc(Cl)s2)cc(OC)c1`, the Potency was 4.61 µM (active).
Take `O=[N+]([O-])c1ccccc1S(=O)(=O)Nc1cccc2cccnc12`: the Potency is 8.2 µM (active).
With `O=C(Nc1ccc(C2CC2(Cl)Cl)cc1)c1cccc([N+](=O)[O-])c1` (centres undefined), the Potency is 14.6 µM (active).
`OCCCNc1nccc(-c2cc(Nc3cccc(Cl)c3)ncn2)n1`: the Potency was 1.3 µM (active).
As to `COc1ccc2nc(N3CCN(C(=O)c4ccc([N+](=O)[O-])o4)CC3)sc2c1`, the “activity, negative = inhibition” value is -29.7%.
`COc1cc(NC(=O)COC(=O)c2ccc([N+](=O)[O-])s2)cc(OC)c1OC`: the “activity, negative = inhibition” value is -10.9%.
Turning to `COc1ccc(CNC(=O)C[C@H]2C[C@H](C(=O)N3CCOCC3)[C@@]3(CCC4CCCC4)c4[nH]c5ccc(Cl)cc5c4CCN3C2=O)cc1OC`, the Potency is 5.17 µM (active).
As for `COc1ccc(-c2onc(C)c2-c2ccc3c(c2)OCCO3)c(O)c1`, the Potency is 14.6 µM (active).
For the compound `COc1cc(NC(=O)c2[nH]cnc2C(N)=O)cc(C(=O)Nc2cccc(C(F)(F)F)c2)c1`, the Potency was 9.2 µM (active).
With `O=C(Nc1ccc(Br)cn1)c1ccc([N+](=O)[O-])o1`, the Potency is 13 µM (active).
Consider `Cc1cccc(NC(=O)c2nc(S(=O)(=O)Cc3ccccc3)ncc2Cl)c1`, for which the Potency was 2.59 µM (active).
Turning to `Cc1nc(/N=C(\N)NC(=O)NC2CCCCC2)nc2ccccc12`, the Potency was 20.6 µM (active).
As to `CC(=NNC(=S)N1CCCCCC1)c1ccccn1`, the Potency is 4.11 µM (active).
